The panel holds about 83,000 compounds, 20% with a hit somewhere; the sample as a whole holds those more often.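 Treatment: one concentration, 48 hours, 96-well format. Scoring: percent growth, with anything below 10 considered active.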 Active and inactive are the calls of the source.
What was measured:
Test in all cases: NCI-60 one-dose screen, 48 h (100 = growth as untreated, 0 = no growth, -100 = all killed)
Details in all cases: 10 µM
NCI-H23 lung = tested on: NCI-H23 lung
NCI-H226 lung = tested on: NCI-H226 lung
NCI-H322M lung = tested on: NCI-H322M lung
NCI-H460 lung = tested on: NCI-H460 lung
786-0 renal = tested on: 786-0 renal
COLO 205 colon = tested on: COLO 205 colon
DU-145 prostate = tested on: DU-145 prostate
K-562 leukemia = tested on: K-562 leukemia
MALME-3M melanoma = tested on: MALME-3M melanoma
MDA-MB-231 breast = tested on: MDA-MB-231 breast
RXF 393 renal = tested on: RXF 393 renal
SF-268 CNS = tested on: SF-268 CNS
SF-295 CNS = tested on: SF-295 CNS
SF-539 CNS = tested on: SF-539 CNS
UACC-257 melanoma = tested on: UACC-257 melanoma
M14 melanoma = tested on: M14 melanoma
NCI-H522 lung = tested on: NCI-H522 lung
A549/ATCC NSCLC = tested on: A549/ATCC NSCLC
HOP-92 NSCLC = tested on: HOP-92 NSCLC
HOP-62 NSCLC = tested on: HOP-62 NSCLC

Measured: growth

CCCCC/C=C/C/C=C/CCCCCCCC1=NC(C)(C)CN1C(C)C
inactive: NCI-H23 lung 20.7% | NCI-H226 lung 86.5% | NCI-H322M lung 108% | 786-0 renal 62.4% | DU-145 prostate 63.1% | MALME-3M melanoma 56.3% | MDA-MB-231 breast 36.6% | RXF 393 renal 25.1% | SF-268 CNS 55.6% | SF-295 CNS 31.2% | SF-539 CNS 65.7% | UACC-257 melanoma 25.7% | M14 melanoma 28.5%
active: NCI-H460 lung -32.3% | COLO 205 colon -87.2% | K-562 leukemia -30.9%

C=C1CCC2(C#N)[C@H]3[C@H](CC[C@@H]2C)[C@@H](C)C[C@@H](CC(C)(C)NC(=O)CN2CCC2=O)[C@H]13 (some centres not stated)
inactive: NCI-H23 lung 60.3% | NCI-H226 lung 60.6% | NCI-H322M lung 96.1% | NCI-H460 lung 52.1% | NCI-H522 lung 46.6% | A549/ATCC NSCLC 67.3% | COLO 205 colon 54% | DU-145 prostate 89.5% | MALME-3M melanoma 83.2% | MDA-MB-231 breast 47.6% | RXF 393 renal 55.5% | SF-268 CNS 63.3% | SF-295 CNS 60.5% | SF-539 CNS 47% | UACC-257 melanoma 80.8%

NC(N)=N/N=C(\c1ccccc1)C(O)c1ccccc1 (configuration not stated)
inactive: NCI-H23 lung 101% | NCI-H226 lung 96.1% | NCI-H322M lung 101% | HOP-92 NSCLC 95% | NCI-H522 lung 82.5% | A549/ATCC NSCLC 102% | 786-0 renal 98.3% | COLO 205 colon 101% | DU-145 prostate 112% | K-562 leukemia 90.7% | MALME-3M melanoma 96.2% | MDA-MB-231 breast 100% | RXF 393 renal 98.8% | SF-295 CNS 102% | SF-539 CNS 111% | UACC-257 melanoma 101%

CC(C)(C)c1ccc(S(=O)(=O)N[C@H]2CC[C@H]3[C@@H]4CCc5cc(O)ccc5[C@H]4CC[C@]23C)cc1
active: COLO 205 colon 8.52%
inactive: NCI-H23 lung 50.3% | NCI-H226 lung 55.7% | NCI-H322M lung 78.7% | NCI-H460 lung 33.7% | NCI-H522 lung 31.8% | A549/ATCC NSCLC 28.5% | 786-0 renal 49.6% | DU-145 prostate 62.9% | K-562 leukemia 17% | MALME-3M melanoma 25.6% | MDA-MB-231 breast 33.7% | RXF 393 renal 12% | SF-268 CNS 50.9% | SF-539 CNS 78.7% | UACC-257 melanoma 68.7% | M14 melanoma 45.8%

CN(C)c1ccc(/C=N/NC(=O)c2cccc3ccccc23)c(Cl)c1
active: NCI-H23 lung 1.31% | RXF 393 renal 7.47%
inactive: NCI-H226 lung 61.2% | NCI-H322M lung 57.6% | NCI-H460 lung 19.2% | NCI-H522 lung 22.6% | A549/ATCC NSCLC 26.8% | 786-0 renal 56.1% | COLO 205 colon 19.7% | DU-145 prostate 17.1% | K-562 leukemia 11.6% | MALME-3M melanoma 53.4% | MDA-MB-231 breast 67.7% | SF-268 CNS 59% | SF-295 CNS 19.1% | SF-539 CNS 19.9% | UACC-257 melanoma 35.8% | M14 melanoma 27.6%

O=C1/C(=C/c2cccc(F)c2)Cc2ccccc21
inactive: NCI-H23 lung 101% | NCI-H226 lung 105% | NCI-H322M lung 94.4% | NCI-H460 lung 107% | HOP-92 NSCLC 73.5% | A549/ATCC NSCLC 87.7% | 786-0 renal 98.1% | COLO 205 colon 124% | DU-145 prostate 113% | K-562 leukemia 106% | MALME-3M melanoma 106% | MDA-MB-231 breast 112% | RXF 393 renal 99.4% | SF-268 CNS 112% | SF-295 CNS 77.9% | SF-539 CNS 110% | M14 melanoma 98.8%

CCN1C(=O)CC(SC2CC(=O)N(CC)C2=O)C1=O (configuration not stated)
inactive: NCI-H23 lung 95.9% | NCI-H226 lung 104% | NCI-H322M lung 110% | NCI-H460 lung 109% | NCI-H522 lung 96.1% | A549/ATCC NSCLC 104% | 786-0 renal 101% | COLO 205 colon 81.4% | DU-145 prostate 101% | K-562 leukemia 82.7% | MALME-3M melanoma 97.6% | MDA-MB-231 breast 105% | RXF 393 renal 111% | SF-268 CNS 96.1% | SF-295 CNS 106% | SF-539 CNS 100% | UACC-257 melanoma 100% | M14 melanoma 97.6%

O=C(O)COc1c(Cl)cc([N+](=O)[O-])cc1Cl
inactive: NCI-H23 lung 99% | NCI-H226 lung 96.4% | HOP-62 NSCLC 88.8% | NCI-H460 lung 109% | HOP-92 NSCLC 78.5% | NCI-H522 lung 76.8% | A549/ATCC NSCLC 81.7% | 786-0 renal 88.6% | COLO 205 colon 102% | DU-145 prostate 111% | K-562 leukemia 92.2% | MALME-3M melanoma 97.1% | MDA-MB-231 breast 117% | RXF 393 renal 102% | SF-268 CNS 96.5% | SF-295 CNS 100% | SF-539 CNS 99.5% | UACC-257 melanoma 79.7%

CC(=O)/C(=C/c1ccc(Br)cc1)C(=O)c1ccccc1
inactive: NCI-H23 lung 99.5% | NCI-H226 lung 87.8% | NCI-H322M lung 115% | NCI-H460 lung 103% | NCI-H522 lung 85.2% | A549/ATCC NSCLC 94% | 786-0 renal 84.5% | COLO 205 colon 111% | DU-145 prostate 81.6% | K-562 leukemia 30.7% | MDA-MB-231 breast 77.4% | SF-268 CNS 67.4% | SF-295 CNS 88.9% | SF-539 CNS 96.7% | UACC-257 melanoma 78.3% | M14 melanoma 69.9%

O=c1oc2c(cc1-c1ccc(F)cc1)C(O)Oc1ccccc1-2 (configuration not stated)
inactive: NCI-H23 lung 99.2% | NCI-H226 lung 105% | NCI-H322M lung 83.1% | NCI-H460 lung 80.8% | HOP-92 NSCLC 48.8% | A549/ATCC NSCLC 88.9% | DU-145 prostate 98.1% | K-562 leukemia 66.7% | MALME-3M melanoma 58.4% | MDA-MB-231 breast 77.8% | RXF 393 renal 93.9% | SF-268 CNS 81.4% | SF-295 CNS 84.2% | SF-539 CNS 74.4% | UACC-257 melanoma 84.1%

c1ccc(CCCCc2ccc3ccccc3n2)cc1
inactive: NCI-H23 lung 102% | NCI-H226 lung 94.8% | NCI-H322M lung 99.7% | NCI-H460 lung 105% | NCI-H522 lung 75.3% | A549/ATCC NSCLC 98.5% | 786-0 renal 102% | DU-145 prostate 111% | K-562 leukemia 102% | MALME-3M melanoma 98.2% | MDA-MB-231 breast 106% | SF-268 CNS 99% | SF-295 CNS 106% | SF-539 CNS 101% | UACC-257 melanoma 103% | M14 melanoma 98.1%

CC(=O)OC1C=CC(OC(C)=O)O1 (configuration not stated)
inactive: NCI-H23 lung 89.4% | NCI-H226 lung 80% | NCI-H322M lung 101% | NCI-H460 lung 96.5% | NCI-H522 lung 79.2% | A549/ATCC NSCLC 103% | 786-0 renal 94.6% | COLO 205 colon 97.1% | DU-145 prostate 101% | K-562 leukemia 91.1% | MALME-3M melanoma 89.7% | MDA-MB-231 breast 97.7% | RXF 393 renal 112% | SF-268 CNS 97.4% | SF-295 CNS 93.5% | SF-539 CNS 112% | UACC-257 melanoma 94% | M14 melanoma 89.5%

Nc1cc(Br)c(-c2nn3c(CCC(=O)c4nc5ccccc5[nH]4)nnc3s2)c(Br)c1
active: K-562 leukemia 7.05%
inactive: NCI-H23 lung 87.3% | NCI-H226 lung 83.6% | HOP-62 NSCLC 103% | NCI-H460 lung 102% | HOP-92 NSCLC 72.8% | NCI-H522 lung 97.4% | A549/ATCC NSCLC 101% | 786-0 renal 99.8% | COLO 205 colon 107% | DU-145 prostate 102% | MALME-3M melanoma 95.8% | MDA-MB-231 breast 99% | RXF 393 renal 109% | SF-268 CNS 99.7% | SF-295 CNS 108% | SF-539 CNS 83.4% | UACC-257 melanoma 116%

IC(I)I
inactive: NCI-H23 lung 102% | NCI-H226 lung 100% | NCI-H322M lung 102% | NCI-H460 lung 109% | NCI-H522 lung 119% | A549/ATCC NSCLC 102% | 786-0 renal 101% | DU-145 prostate 107% | K-562 leukemia 120% | MDA-MB-231 breast 88.6% | RXF 393 renal 125% | SF-268 CNS 96.4% | SF-295 CNS 114% | SF-539 CNS 118% | UACC-257 melanoma 109% | M14 melanoma 99%

CC1(C)N=C(N)N=C(N)N1c1cccc(C#N)c1
inactive: NCI-H23 lung 75.2% | NCI-H226 lung 67.9% | NCI-H322M lung 64.6% | NCI-H460 lung 22.3% | NCI-H522 lung 65.6% | A549/ATCC NSCLC 29.4% | 786-0 renal 35.8% | COLO 205 colon 66.8% | DU-145 prostate 46.7% | K-562 leukemia 20.7% | MALME-3M melanoma 70.7% | MDA-MB-231 breast 78.4% | RXF 393 renal 50.7% | SF-268 CNS 29.8% | SF-295 CNS 35.3% | SF-539 CNS 46.2% | UACC-257 melanoma 73.3% | M14 melanoma 40%

COc1ccc2nc3cc(Cl)ccc3c(NCCCNCCO)c2c1
active: NCI-H23 lung -21.7% | NCI-H226 lung -9.48% | NCI-H322M lung -22.6% | NCI-H460 lung -8.13% | NCI-H522 lung -86.5% | A549/ATCC NSCLC -26.2% | 786-0 renal 6.46% | DU-145 prostate 5.64% | K-562 leukemia -4.13% | MDA-MB-231 breast -53.8% | SF-268 CNS -13.2% | SF-295 CNS 3.49% | SF-539 CNS -10.2% | UACC-257 melanoma -75.4% | M14 melanoma -62.8%
inactive: MALME-3M melanoma 17.8%

O=C(CCNC(=O)c1nc(-c2ccccc2)n(-c2ccc(Cl)cc2)n1)NO
inactive: NCI-H23 lung 101% | NCI-H226 lung 96.7% | HOP-62 NSCLC 83.7% | NCI-H460 lung 104% | HOP-92 NSCLC 108% | NCI-H522 lung 82.4% | A549/ATCC NSCLC 88.6% | 786-0 renal 96.2% | COLO 205 colon 94.8% | DU-145 prostate 102% | K-562 leukemia 105% | MALME-3M melanoma 97.4% | MDA-MB-231 breast 102% | RXF 393 renal 99.6% | SF-268 CNS 93.9% | SF-295 CNS 99% | SF-539 CNS 84.6%

O=C(CI)OCC(COC(=O)CI)OC(=O)CI
inactive: NCI-H23 lung 65.9% | NCI-H226 lung 97.1% | NCI-H322M lung 112% | NCI-H460 lung 98.9% | A549/ATCC NSCLC 104% | 786-0 renal 45.9% | COLO 205 colon 33.2% | DU-145 prostate 59.5% | K-562 leukemia 41.6% | MALME-3M melanoma 24.3% | MDA-MB-231 breast 91.3% | RXF 393 renal 24.7% | SF-268 CNS 93.2% | SF-295 CNS 94.8% | SF-539 CNS 114% | UACC-257 melanoma 76.5% | M14 melanoma 83.2%

Source: PubChem BioAssay (NCI)
